Measurements: paper PMC7862700, “An all-to-all approach to the identification of sequence-specific readers for epigenetic DNA modifications on cytosine”

How the values were obtained:
Assay in all cases: DAPPL (digital affinity profiling via proximity ligation, sequencing); 10 mM Tris-HCl pH 7.5, 50 mM NaCl, 1 mM DTT, 4% glycerol, room temperature, 30 min; GST-TFs on glutathione beads, 16-mer random dsDNA library, 0.1% formaldehyde crosslink after washing; high values mean tight binding
FLI1 = molecular target: T1, FLI1 (Homo sapiens, UniProt Q01543 1-452); settings: protein: recombinant; tags: N-terminal GST; dsDNA, one strand shown
T1 sequence: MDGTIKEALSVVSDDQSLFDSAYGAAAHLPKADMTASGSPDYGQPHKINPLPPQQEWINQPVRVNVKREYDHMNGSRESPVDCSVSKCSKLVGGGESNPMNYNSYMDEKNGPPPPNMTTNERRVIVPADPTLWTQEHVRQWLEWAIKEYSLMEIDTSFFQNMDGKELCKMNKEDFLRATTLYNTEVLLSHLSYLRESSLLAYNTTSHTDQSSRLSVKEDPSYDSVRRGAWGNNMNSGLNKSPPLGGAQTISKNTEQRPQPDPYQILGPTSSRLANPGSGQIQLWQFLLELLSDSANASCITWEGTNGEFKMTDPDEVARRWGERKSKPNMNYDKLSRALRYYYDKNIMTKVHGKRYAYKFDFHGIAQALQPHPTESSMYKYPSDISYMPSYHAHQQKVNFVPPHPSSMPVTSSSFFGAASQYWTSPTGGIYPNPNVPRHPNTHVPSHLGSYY
In short: (§1)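 Human transcription factors carrying a GST fusion were produced in yeast, bound to glutathione beads, tagged with DNA barcodes and pooled together with a tag-only sample. Each pool was held with 200 nmole of a random double-stranded 16-mer DNA library in Tris/NaCl/DTT/glycerol buffer for 30 min at room temperature, then washed, crosslinked in 0.1% formaldehyde, proximity-ligated with BsaI/T4 ligase (1 h, 37 °C), PCR-amplified and sequenced on an Illumina NextSeq500. Binding signal is the read frequency of each hexamer for a given factor divided by its frequency in the tag-only sample.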

ELK1 = molecular target: T2, ELK1 (Homo sapiens, UniProt P19419 1-428); settings: protein: recombinant; tags: N-terminal GST; dsDNA, one strand shown
T2 sequence: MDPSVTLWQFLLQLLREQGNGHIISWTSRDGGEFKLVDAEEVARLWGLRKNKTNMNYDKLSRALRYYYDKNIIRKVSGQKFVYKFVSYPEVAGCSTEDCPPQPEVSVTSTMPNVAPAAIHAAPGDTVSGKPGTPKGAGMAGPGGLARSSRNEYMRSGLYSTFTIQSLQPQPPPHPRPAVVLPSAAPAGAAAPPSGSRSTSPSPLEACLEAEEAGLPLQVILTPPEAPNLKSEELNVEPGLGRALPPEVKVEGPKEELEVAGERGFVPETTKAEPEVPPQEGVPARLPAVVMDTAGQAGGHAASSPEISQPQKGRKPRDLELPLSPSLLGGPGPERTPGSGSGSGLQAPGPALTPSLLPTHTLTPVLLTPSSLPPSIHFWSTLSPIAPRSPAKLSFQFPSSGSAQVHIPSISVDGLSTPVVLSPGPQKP
In short: as §1

GABPA = molecular target: T3, GABPA (Homo sapiens, UniProt Q06546 1-454); settings: protein: recombinant; tags: N-terminal GST; dsDNA, one strand shown
T3 sequence: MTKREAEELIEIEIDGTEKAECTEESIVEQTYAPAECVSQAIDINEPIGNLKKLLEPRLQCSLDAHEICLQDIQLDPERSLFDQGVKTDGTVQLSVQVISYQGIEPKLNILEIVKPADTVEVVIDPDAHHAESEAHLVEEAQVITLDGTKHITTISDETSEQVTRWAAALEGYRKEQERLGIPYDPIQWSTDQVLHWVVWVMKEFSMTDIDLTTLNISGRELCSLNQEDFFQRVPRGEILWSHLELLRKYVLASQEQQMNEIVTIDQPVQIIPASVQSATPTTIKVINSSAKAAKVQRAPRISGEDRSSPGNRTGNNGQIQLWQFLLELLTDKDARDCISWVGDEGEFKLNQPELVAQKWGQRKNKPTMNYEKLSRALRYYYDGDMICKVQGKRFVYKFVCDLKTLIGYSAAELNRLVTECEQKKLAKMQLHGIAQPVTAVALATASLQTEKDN
In short: as §1

ERG = molecular target: T4, ERG (Homo sapiens, UniProt P11308 1-479); settings: protein: recombinant; tags: N-terminal GST; dsDNA, one strand shown
T4 sequence: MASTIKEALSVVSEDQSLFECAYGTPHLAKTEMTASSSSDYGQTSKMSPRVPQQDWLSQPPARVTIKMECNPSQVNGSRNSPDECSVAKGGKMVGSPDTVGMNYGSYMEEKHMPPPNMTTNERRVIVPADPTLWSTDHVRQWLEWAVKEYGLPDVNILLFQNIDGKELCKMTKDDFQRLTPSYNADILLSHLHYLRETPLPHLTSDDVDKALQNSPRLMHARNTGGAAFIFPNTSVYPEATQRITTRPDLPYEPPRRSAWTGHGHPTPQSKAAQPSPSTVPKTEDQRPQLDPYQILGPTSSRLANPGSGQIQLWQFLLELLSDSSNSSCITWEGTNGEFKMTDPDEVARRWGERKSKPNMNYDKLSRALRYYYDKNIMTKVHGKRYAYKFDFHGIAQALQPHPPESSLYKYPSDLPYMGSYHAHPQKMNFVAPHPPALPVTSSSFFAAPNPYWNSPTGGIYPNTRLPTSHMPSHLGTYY
In short: as §1

ELF1 = ELF1 (Homo sapiens, UniProt P32519 1-619); settings: protein: recombinant; tags: N-terminal GST; dsDNA, one strand shown
In short: as §1

EHF = molecular target: T5, EHF (Homo sapiens, UniProt Q9NZC4 1-300); settings: protein: recombinant; tags: N-terminal GST; dsDNA, one strand shown
T5 sequence: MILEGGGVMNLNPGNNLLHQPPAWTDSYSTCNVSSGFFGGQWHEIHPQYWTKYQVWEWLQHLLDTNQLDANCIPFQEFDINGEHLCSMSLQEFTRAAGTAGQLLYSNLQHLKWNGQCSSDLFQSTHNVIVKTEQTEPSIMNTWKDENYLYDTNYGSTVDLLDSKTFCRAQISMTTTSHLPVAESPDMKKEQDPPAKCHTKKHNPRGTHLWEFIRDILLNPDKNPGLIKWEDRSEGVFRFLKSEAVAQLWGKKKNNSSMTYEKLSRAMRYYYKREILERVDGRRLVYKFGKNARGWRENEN
In short: as §1

SPI1 = SPI1 (Homo sapiens, UniProt P17947 1-270); settings: protein: recombinant; tags: N-terminal GST; dsDNA, one strand shown
In short: as §1

SPIB = SPIB (Homo sapiens, UniProt Q01892 1-262); settings: protein: recombinant; tags: N-terminal GST; dsDNA, one strand shown
In short: as §1

ELK3 = molecular target: T6, ELK3 (Homo sapiens, UniProt P41970 1-407); settings: protein: recombinant; tags: N-terminal GST; dsDNA, one strand shown
T6 sequence: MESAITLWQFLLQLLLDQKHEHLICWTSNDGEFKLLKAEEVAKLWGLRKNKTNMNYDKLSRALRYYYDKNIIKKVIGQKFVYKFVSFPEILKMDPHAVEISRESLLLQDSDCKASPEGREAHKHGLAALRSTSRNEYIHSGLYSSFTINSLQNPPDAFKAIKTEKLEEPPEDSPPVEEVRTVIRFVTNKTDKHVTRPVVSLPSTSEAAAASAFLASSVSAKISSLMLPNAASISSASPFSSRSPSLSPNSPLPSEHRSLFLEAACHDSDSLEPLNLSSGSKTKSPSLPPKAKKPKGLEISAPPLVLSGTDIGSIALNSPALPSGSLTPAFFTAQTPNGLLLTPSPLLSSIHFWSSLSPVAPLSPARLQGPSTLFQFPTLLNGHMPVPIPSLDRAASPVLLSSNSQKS
In short: as §1

FEV = molecular target: T7, FEV (Homo sapiens, UniProt Q99581 1-238); settings: protein: recombinant; tags: N-terminal GST; dsDNA, one strand shown
T7 sequence: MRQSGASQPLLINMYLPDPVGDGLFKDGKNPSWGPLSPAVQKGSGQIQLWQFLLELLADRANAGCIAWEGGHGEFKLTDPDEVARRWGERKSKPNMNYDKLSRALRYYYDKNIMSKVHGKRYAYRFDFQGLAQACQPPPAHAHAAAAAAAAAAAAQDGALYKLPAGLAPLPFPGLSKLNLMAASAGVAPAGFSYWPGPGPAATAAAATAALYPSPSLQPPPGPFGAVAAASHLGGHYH
In short: as §1

ETV5 = ETV5 (Homo sapiens, UniProt P41161 1-510); settings: protein: recombinant; tags: N-terminal GST; dsDNA, one strand shown
In short: as §1

HSF1 = HSF1 (Homo sapiens, UniProt Q00613 1-529); settings: protein: recombinant; tags: N-terminal GST; chain copies: 3; dsDNA, one strand shown
In short: as §1

SPIC = molecular target: T8, SPIC (Homo sapiens, UniProt Q8N5J4 1-248); settings: protein: recombinant; tags: N-terminal GST; dsDNA, one strand shown
T8 sequence: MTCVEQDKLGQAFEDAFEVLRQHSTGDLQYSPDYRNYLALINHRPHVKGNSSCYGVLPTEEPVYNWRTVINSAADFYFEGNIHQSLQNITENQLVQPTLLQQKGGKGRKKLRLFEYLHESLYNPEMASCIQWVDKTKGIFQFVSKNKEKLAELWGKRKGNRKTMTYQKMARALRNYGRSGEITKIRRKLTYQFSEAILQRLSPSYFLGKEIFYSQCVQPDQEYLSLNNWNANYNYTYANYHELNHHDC
In short: as §1

ELF4 = ELF4 (Homo sapiens, UniProt Q99607 1-663); settings: protein: recombinant; tags: N-terminal GST; dsDNA, one strand shown
In short: as §1

ELK4 = molecular target: T9, ELK4 (Homo sapiens, UniProt P28324-2 1-405); settings: protein: recombinant; tags: N-terminal GST; dsDNA, one strand shown
T9 sequence: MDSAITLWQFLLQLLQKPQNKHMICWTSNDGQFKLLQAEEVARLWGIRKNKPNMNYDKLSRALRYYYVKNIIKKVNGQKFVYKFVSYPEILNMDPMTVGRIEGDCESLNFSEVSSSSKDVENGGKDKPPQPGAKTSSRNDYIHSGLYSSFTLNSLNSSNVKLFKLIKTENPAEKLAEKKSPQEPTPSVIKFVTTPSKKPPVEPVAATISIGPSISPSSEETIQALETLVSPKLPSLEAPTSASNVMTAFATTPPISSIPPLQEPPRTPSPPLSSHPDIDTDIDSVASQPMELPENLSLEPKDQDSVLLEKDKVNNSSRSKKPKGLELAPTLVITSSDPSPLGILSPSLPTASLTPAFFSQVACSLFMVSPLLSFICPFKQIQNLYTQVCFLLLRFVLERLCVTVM
In short: as §1

ELF3 = molecular target: T10, ELF3 (Homo sapiens, UniProt P78545 1-371); settings: protein: recombinant; tags: N-terminal GST; dsDNA, one strand shown
T10 sequence: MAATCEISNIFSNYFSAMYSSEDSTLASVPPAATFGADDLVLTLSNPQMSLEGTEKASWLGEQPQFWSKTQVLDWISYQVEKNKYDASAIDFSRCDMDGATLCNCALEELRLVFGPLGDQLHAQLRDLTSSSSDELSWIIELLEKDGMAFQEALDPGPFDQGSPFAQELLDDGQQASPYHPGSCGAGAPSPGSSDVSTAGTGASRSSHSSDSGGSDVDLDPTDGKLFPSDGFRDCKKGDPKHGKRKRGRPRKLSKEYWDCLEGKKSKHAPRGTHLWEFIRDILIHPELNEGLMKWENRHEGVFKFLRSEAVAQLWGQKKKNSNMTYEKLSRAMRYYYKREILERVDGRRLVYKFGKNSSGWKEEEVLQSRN
In short: as §1

CRX = CRX (Homo sapiens, UniProt O43186 1-299); settings: protein: recombinant; tags: N-terminal GST; dsDNA, one strand shown
In short: as §1

ETV1 = ETV1 (Homo sapiens, UniProt P50549 1-477); settings: protein: recombinant; tags: N-terminal GST; dsDNA, one strand shown
In short: as §1

Chain of HSF1 (Q00613 whole entry): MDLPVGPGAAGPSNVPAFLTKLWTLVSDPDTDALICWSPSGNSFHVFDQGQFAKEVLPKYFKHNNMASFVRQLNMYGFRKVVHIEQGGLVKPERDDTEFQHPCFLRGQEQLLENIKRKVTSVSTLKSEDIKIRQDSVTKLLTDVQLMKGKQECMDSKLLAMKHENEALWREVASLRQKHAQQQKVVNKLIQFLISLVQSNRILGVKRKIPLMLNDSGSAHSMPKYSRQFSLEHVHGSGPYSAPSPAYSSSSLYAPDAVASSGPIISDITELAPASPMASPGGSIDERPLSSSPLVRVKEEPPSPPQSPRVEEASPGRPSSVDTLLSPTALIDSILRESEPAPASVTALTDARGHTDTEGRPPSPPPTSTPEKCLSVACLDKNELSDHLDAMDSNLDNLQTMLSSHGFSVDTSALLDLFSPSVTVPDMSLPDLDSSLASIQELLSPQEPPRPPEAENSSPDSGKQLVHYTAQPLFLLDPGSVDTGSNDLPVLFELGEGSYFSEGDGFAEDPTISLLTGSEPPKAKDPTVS
Chain of CRX (O43186 whole entry): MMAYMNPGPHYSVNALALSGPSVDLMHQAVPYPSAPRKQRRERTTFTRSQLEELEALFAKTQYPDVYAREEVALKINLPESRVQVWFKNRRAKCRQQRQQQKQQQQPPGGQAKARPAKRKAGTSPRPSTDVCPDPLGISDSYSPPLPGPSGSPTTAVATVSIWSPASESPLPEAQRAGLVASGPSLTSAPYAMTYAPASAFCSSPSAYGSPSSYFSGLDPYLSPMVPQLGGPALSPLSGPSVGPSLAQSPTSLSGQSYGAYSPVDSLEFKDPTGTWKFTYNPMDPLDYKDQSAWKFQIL
Chain of ELF4 (Q99607 whole entry): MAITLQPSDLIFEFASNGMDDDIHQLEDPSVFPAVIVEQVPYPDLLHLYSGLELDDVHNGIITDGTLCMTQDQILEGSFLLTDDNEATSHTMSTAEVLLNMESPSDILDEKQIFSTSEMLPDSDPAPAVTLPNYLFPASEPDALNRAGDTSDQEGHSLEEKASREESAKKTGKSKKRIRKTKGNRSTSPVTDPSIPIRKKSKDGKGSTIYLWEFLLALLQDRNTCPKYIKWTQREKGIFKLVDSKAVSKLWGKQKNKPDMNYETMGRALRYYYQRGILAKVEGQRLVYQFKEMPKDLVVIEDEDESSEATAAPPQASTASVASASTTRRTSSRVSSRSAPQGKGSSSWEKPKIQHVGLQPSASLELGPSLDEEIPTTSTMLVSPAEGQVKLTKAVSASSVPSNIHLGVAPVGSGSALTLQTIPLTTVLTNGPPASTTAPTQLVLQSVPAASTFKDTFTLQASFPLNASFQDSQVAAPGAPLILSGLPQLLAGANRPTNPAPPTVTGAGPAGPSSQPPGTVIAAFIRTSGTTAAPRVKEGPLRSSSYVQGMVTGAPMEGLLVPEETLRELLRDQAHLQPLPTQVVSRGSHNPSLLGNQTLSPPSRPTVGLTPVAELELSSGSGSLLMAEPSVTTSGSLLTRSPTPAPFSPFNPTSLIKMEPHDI
Chain of ETV1 (P50549 whole entry): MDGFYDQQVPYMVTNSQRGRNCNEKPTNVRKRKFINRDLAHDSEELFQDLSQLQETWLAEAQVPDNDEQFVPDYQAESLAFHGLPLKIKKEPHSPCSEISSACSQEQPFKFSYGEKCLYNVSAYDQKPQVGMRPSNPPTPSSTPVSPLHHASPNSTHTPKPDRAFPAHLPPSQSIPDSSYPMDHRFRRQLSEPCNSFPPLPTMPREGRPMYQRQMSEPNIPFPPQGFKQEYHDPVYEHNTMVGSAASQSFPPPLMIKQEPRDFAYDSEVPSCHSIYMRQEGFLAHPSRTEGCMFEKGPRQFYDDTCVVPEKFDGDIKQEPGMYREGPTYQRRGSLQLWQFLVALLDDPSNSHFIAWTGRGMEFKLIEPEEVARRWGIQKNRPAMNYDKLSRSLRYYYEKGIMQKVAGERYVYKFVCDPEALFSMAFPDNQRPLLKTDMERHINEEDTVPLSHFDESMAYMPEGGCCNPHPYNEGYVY
Chain of ETV5 (P41161 whole entry): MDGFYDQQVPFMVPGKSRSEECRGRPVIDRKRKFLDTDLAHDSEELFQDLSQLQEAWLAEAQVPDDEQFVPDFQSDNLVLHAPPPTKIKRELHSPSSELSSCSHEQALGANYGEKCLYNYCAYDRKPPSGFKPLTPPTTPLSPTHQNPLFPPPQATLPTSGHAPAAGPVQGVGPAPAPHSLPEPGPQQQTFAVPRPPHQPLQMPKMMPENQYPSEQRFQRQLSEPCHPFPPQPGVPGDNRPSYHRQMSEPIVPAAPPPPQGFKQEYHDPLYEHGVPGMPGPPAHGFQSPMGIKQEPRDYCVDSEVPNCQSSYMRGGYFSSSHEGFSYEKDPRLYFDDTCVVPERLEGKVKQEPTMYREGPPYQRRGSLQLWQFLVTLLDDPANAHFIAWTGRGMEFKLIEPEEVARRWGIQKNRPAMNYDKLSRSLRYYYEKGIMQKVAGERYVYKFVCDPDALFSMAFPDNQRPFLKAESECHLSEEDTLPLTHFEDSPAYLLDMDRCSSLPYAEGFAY
Chain of SPIB (Q01892 whole entry): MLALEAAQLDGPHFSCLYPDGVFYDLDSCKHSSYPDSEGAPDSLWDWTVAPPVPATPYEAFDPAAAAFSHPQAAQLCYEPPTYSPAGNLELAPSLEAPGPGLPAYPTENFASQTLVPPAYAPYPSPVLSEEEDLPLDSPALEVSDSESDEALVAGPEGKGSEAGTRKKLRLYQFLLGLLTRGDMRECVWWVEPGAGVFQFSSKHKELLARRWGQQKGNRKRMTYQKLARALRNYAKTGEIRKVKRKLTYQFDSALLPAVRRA
Chain of ELF1 (P32519 whole entry): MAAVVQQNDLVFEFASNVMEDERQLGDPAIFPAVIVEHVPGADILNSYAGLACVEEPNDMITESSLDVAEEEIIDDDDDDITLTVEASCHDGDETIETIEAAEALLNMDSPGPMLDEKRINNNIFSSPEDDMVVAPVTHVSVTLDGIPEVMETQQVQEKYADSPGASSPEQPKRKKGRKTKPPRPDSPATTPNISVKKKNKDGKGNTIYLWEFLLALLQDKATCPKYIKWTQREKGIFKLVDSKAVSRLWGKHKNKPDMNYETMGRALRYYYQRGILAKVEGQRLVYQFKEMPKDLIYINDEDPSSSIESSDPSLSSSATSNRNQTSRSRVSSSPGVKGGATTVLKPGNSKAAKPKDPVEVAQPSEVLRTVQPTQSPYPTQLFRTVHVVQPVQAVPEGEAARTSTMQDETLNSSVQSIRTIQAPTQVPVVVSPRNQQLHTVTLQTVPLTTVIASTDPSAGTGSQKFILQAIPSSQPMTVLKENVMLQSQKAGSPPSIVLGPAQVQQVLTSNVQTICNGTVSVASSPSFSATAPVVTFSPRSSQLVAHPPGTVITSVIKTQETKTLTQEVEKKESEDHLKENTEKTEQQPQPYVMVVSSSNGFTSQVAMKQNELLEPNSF

## CGAACT
FLI1
  binding signal: 1.16 fold enrichment (6-mer frequency, TF over GST control)
ELK1
  binding signal: 1.17 fold enrichment (6-mer frequency, TF over GST control)
GABPA
  binding signal: 1.24 fold enrichment (6-mer frequency, TF over GST control)
ERG
  binding signal: 1.06 fold enrichment (6-mer frequency, TF over GST control)
ELF1
  binding signal: 1.24 fold enrichment (6-mer frequency, TF over GST control)
EHF
  binding signal: 1.17 fold enrichment (6-mer frequency, TF over GST control)
SPI1
  binding signal: 1.16 fold enrichment (6-mer frequency, TF over GST control)
SPIB
  binding signal: 1.03 fold enrichment (6-mer frequency, TF over GST control)
ELK3
  binding signal: 1.13 fold enrichment (6-mer frequency, TF over GST control)
FEV
  binding signal: 1.16 fold enrichment (6-mer frequency, TF over GST control)
ETV5
  binding signal: 1.19 fold enrichment (6-mer frequency, TF over GST control)
HSF1
  binding signal: 1.48 fold enrichment (6-mer frequency, TF over GST control)
SPIC
  binding signal: 1.01 fold enrichment (6-mer frequency, TF over GST control)
ELF4
  binding signal: 1.12 fold enrichment (6-mer frequency, TF over GST control)
ELK4
  binding signal: 1.15 fold enrichment (6-mer frequency, TF over GST control)
ELF3
  binding signal: 1.02 fold enrichment (6-mer frequency, TF over GST control)
CRX
  binding signal: 1.05 fold enrichment (6-mer frequency, TF over GST control)
ETV1
  binding signal: 1.1 fold enrichment (6-mer frequency, TF over GST control)
